Results reported in PubChem BioAssay (EPA / NIEHS).
Records with an inconclusive call do not appear. Activity calls are given as the source filed them. How the source made its calls: active means hit-call score of the fitted dose curve at least 0.9, where 1 is the maximum; inconclusive means response in the unintended direction; inactive means score below 0.9.

Key:
[1] = biological target: Estrogen receptor (Homo sapiens) (UniProt P03372); test: OT_ER_ERaERa_1440: Odyssey Thera (OT) 24-hour HEK293T Protein-Complementation Assay for Estrogen Receptor-alpha/-alpha Homodimer (AID 2283349);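 further: hits raise fluorescence above DMSO for agonists and antagonists alike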
Estrogen receptor (Homo sapiens), sequence (P03372 whole entry, looked up, the tested form may be a part): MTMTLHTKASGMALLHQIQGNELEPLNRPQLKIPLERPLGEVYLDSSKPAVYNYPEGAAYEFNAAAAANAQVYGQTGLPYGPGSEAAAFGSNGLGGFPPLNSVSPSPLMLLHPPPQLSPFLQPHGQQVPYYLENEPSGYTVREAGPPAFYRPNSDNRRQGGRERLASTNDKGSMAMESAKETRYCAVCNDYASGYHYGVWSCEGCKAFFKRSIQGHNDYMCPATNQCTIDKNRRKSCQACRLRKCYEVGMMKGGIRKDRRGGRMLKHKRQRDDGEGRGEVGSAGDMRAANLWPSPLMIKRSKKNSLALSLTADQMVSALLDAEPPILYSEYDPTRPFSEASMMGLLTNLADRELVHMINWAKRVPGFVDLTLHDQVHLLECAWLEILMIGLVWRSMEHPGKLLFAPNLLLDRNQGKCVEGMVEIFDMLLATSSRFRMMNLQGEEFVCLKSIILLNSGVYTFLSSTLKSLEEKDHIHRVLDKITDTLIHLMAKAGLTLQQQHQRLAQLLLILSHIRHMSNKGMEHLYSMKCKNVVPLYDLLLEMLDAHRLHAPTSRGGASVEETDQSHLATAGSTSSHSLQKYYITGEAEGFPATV
Outline: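 HEK293T, stable ERα LBD (aa 310-547) homodimer PCA; 24 h compound exposure; mean fluorescence intensity (nuclear for agonists, nuclear plus cytoplasmic for antagonists) vs vehicle; positive fitting direction, DMSO baseline.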

[2] = biological target: Estrogen receptor (Homo sapiens) (UniProt P03372); test: OT_ER_ERaERa_0480: Odyssey Thera (OT) 8-hour HEK293T Protein-Complementation Assay for Estrogen Receptor-alpha/-alpha Homodimer (AID 2283351);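 further: rise in fluorescence from reassembled reporter fragments on ERα LBD homodimer in nucleus or whole cell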
Outline: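 Cells were treated for 8 hours, then imaged on a laser scanning plate cytometer. Complementation of reporter fragments fused to the human ERα ligand-binding domain (residues 310-547) in HEK293T gave fluorescence, and gain of signal over vehicle was fitted.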

[3] = biological target: Estrogen receptor (Homo sapiens) + Estrogen receptor beta (Homo sapiens) (UniProt P03372+Q92731); test: OT_ER_ERaERb_0480: Odyssey Thera (OT) 8-hour HEK293T Protein-Complementation Assay for Estrogen Receptor-alpha/-beta Heterodimer (AID 2283352)
Estrogen receptor (Homo sapiens) + Estrogen receptor beta (Homo sapiens), sequence (P03372 whole entry, looked up, the tested form may be a part): as above
Estrogen receptor (Homo sapiens) + Estrogen receptor beta (Homo sapiens), sequence (Q92731 whole entry, looked up, the tested form may be a part): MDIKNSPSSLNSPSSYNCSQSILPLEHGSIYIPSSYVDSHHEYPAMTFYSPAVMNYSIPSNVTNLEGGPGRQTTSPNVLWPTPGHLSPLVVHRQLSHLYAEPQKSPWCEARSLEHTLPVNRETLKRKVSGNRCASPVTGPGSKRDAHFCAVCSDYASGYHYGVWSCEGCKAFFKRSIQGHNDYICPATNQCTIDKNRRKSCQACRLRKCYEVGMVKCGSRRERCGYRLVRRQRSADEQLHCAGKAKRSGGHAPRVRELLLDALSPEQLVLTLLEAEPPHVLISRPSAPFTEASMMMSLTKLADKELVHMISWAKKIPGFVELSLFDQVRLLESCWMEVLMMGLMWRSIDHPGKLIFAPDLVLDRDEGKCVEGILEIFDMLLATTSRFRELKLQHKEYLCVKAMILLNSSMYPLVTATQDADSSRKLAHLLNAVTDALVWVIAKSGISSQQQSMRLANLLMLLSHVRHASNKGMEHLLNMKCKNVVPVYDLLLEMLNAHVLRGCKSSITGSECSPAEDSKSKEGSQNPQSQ
Outline: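 Increase in mean fluorescence intensity, measured by laser scanning plate cytometry, reported ER-alpha/ER-beta LBD complementation in HEK293T cells after 8 h chemical exposure. DMSO served as baseline; basal signal is low, punctate and cytoplasmic.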

In the case of `Cc1c(C(=O)O)c(O)cc2c1C(=O)c1c(O)c([C@@H]3O[C@H](CO)[C@@H](O)[C@H](O)[C@H]3O)c(O)c(O)c1C2=O`, the outcome [1] is reported as “inactive”, the outcome [2] is reported as “inactive” and the outcome [3] is reported as “inactive”.
With `O=c1[nH]cc(F)c(=O)[nH]1` the outcome [1] was “inactive”, the outcome [2] was “inactive” and the outcome [3] was “inactive”.
In the case of `CC1(C)CC(N=C=O)CC(C)(CN=C=O)C1` (stereo not drawn), the outcome [1] is reported as “inactive” and the outcome [2] is reported as “inactive”.
